What was measured:
Experiment in all cases: log2 ratio of Biotin-Ahx-Ub-VS probe labelling (fragment/DMSO); higher = less target engagement (more negative = stronger competition), active = hit call of the paper (q ≤ 0.05, log2 ratio ≤ -1)
Settings in all cases: compound concentration: 200 uM; treatment time: 3 h
USP19 = target: T1, USP19 (UniProt O94966)
T1 sequence (whole entry): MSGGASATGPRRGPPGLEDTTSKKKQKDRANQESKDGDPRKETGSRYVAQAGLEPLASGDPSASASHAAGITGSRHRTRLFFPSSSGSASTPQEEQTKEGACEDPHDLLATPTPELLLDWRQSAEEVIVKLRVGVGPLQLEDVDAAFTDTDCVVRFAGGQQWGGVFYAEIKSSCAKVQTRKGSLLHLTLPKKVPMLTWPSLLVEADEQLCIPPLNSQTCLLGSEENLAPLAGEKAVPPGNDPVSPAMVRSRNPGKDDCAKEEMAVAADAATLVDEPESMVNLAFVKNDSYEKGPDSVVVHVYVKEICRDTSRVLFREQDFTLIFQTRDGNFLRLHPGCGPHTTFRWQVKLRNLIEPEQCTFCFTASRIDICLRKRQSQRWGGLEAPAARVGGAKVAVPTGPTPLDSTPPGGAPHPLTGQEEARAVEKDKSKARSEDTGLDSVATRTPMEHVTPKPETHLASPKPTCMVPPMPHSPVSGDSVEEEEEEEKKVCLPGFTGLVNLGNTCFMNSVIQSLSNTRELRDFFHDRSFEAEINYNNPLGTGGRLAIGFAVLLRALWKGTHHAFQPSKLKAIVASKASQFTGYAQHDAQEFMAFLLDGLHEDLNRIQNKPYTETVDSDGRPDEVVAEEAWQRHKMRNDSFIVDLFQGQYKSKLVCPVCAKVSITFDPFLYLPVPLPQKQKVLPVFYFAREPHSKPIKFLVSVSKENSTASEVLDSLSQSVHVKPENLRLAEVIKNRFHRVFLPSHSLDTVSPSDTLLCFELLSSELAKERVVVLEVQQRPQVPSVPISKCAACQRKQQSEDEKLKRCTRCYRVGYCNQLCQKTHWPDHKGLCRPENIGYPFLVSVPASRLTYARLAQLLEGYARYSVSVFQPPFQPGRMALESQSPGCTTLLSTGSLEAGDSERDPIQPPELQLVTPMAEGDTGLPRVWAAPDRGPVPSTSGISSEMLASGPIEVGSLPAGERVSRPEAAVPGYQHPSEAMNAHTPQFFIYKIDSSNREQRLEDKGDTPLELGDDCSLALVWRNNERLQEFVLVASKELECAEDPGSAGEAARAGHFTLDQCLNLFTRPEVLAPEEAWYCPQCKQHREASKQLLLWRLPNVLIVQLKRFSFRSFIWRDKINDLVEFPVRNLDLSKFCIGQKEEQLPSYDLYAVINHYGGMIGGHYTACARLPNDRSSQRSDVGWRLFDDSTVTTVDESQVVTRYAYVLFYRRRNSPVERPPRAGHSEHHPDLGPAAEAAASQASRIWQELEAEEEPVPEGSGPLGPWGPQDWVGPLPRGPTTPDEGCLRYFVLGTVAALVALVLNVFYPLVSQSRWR
How it was run: (§1)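 Triplicate samples of HEK293T lysate, 495 µg each, received fragment at 200 µM or vehicle for 3 h, followed by Biotin-Ahx-Ub-VS (0.5 µM final) for 1 h. After NeutrAvidin enrichment of labelled DUBs and LysC/trypsin digestion, peptides were run by diaPASEF LC-MS/MS. The values are average log2 fragment/vehicle ratios from global-median-normalised Spectronaut label-free quantities, tested by unpaired t-test on proteins having ≥2 unique peptides.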

USP22 = target: T2, USP22 (UniProt Q9UPT9)
T2 sequence (whole entry): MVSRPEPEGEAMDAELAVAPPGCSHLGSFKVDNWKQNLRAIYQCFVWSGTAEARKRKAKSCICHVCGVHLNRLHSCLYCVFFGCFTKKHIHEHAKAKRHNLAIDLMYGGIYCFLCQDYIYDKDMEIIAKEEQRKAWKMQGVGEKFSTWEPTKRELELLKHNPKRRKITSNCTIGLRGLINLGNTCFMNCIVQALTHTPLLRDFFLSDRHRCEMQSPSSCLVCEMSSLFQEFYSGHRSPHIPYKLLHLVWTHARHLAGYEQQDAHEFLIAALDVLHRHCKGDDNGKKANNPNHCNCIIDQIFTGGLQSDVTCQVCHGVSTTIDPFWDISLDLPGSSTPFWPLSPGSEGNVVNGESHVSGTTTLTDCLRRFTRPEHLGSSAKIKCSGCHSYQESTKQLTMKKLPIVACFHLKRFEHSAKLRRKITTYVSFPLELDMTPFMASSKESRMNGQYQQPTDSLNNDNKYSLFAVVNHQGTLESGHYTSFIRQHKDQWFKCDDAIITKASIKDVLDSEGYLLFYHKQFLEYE
How it was run: as §1

USP24 = USP24 (UniProt Q9UPU5)
How it was run: as §1

USP25 = target: T3, USP25 (UniProt Q9UHP3)
T3 sequence (whole entry): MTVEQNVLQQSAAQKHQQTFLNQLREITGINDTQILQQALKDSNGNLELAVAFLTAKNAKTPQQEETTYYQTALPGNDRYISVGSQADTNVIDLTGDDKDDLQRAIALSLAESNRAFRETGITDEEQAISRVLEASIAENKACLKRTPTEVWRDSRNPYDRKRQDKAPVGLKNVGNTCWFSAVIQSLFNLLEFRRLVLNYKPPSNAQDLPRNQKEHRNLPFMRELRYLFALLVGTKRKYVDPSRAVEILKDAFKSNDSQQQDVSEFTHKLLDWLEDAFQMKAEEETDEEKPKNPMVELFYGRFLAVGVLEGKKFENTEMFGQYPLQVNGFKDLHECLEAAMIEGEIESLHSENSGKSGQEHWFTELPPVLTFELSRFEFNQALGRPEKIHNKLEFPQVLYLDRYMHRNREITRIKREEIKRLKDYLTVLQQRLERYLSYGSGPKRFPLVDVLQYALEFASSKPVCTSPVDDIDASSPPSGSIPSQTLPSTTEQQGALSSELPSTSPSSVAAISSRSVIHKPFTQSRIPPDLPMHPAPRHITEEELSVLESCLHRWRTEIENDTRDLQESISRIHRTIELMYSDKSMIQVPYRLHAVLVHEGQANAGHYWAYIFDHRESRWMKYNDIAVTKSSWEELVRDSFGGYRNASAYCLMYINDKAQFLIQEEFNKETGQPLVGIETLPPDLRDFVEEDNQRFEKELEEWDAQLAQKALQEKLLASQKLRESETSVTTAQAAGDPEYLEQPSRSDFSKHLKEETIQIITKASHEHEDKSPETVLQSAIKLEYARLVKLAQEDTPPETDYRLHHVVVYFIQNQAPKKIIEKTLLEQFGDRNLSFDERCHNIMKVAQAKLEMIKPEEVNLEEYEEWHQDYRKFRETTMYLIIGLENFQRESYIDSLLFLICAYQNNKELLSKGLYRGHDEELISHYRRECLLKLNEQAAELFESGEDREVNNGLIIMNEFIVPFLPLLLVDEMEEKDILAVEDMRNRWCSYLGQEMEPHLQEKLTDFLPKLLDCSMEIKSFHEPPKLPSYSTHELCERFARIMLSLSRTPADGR
How it was run: as §1

USP28 = target: T4, USP28 (UniProt Q96RU2)
T4 sequence (whole entry): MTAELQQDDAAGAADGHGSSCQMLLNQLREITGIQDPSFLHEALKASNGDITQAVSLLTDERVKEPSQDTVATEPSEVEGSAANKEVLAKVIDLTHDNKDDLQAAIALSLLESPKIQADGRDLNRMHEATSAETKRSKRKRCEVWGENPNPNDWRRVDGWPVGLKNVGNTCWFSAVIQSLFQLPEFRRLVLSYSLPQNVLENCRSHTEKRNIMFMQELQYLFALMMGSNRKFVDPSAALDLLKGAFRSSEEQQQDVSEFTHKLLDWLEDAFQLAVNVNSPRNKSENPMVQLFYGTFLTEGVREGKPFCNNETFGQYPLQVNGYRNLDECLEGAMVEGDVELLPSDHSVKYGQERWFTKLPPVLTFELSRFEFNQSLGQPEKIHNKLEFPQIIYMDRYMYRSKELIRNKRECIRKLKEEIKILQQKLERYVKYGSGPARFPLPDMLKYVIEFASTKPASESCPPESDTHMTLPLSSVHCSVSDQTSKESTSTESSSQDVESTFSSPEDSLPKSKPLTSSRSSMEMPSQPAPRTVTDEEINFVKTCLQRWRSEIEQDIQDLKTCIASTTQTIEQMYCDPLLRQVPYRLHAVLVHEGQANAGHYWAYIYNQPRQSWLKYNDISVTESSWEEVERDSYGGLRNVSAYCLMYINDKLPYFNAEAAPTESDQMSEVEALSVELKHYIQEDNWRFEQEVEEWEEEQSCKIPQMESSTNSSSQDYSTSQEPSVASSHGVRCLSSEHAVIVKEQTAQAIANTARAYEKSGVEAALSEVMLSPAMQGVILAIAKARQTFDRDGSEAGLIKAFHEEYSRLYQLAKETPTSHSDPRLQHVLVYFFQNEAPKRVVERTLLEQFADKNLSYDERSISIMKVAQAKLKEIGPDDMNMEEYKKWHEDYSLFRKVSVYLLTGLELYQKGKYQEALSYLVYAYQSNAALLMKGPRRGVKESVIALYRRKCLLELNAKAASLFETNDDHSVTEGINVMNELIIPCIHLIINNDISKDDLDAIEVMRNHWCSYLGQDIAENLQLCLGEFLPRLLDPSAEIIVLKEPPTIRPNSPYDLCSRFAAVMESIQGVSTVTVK
How it was run: as §1

Measured: log2 ratio of Biotin-Ahx-Ub-VS probe labelling

USP24, sequence (Q9UPU5 whole entry): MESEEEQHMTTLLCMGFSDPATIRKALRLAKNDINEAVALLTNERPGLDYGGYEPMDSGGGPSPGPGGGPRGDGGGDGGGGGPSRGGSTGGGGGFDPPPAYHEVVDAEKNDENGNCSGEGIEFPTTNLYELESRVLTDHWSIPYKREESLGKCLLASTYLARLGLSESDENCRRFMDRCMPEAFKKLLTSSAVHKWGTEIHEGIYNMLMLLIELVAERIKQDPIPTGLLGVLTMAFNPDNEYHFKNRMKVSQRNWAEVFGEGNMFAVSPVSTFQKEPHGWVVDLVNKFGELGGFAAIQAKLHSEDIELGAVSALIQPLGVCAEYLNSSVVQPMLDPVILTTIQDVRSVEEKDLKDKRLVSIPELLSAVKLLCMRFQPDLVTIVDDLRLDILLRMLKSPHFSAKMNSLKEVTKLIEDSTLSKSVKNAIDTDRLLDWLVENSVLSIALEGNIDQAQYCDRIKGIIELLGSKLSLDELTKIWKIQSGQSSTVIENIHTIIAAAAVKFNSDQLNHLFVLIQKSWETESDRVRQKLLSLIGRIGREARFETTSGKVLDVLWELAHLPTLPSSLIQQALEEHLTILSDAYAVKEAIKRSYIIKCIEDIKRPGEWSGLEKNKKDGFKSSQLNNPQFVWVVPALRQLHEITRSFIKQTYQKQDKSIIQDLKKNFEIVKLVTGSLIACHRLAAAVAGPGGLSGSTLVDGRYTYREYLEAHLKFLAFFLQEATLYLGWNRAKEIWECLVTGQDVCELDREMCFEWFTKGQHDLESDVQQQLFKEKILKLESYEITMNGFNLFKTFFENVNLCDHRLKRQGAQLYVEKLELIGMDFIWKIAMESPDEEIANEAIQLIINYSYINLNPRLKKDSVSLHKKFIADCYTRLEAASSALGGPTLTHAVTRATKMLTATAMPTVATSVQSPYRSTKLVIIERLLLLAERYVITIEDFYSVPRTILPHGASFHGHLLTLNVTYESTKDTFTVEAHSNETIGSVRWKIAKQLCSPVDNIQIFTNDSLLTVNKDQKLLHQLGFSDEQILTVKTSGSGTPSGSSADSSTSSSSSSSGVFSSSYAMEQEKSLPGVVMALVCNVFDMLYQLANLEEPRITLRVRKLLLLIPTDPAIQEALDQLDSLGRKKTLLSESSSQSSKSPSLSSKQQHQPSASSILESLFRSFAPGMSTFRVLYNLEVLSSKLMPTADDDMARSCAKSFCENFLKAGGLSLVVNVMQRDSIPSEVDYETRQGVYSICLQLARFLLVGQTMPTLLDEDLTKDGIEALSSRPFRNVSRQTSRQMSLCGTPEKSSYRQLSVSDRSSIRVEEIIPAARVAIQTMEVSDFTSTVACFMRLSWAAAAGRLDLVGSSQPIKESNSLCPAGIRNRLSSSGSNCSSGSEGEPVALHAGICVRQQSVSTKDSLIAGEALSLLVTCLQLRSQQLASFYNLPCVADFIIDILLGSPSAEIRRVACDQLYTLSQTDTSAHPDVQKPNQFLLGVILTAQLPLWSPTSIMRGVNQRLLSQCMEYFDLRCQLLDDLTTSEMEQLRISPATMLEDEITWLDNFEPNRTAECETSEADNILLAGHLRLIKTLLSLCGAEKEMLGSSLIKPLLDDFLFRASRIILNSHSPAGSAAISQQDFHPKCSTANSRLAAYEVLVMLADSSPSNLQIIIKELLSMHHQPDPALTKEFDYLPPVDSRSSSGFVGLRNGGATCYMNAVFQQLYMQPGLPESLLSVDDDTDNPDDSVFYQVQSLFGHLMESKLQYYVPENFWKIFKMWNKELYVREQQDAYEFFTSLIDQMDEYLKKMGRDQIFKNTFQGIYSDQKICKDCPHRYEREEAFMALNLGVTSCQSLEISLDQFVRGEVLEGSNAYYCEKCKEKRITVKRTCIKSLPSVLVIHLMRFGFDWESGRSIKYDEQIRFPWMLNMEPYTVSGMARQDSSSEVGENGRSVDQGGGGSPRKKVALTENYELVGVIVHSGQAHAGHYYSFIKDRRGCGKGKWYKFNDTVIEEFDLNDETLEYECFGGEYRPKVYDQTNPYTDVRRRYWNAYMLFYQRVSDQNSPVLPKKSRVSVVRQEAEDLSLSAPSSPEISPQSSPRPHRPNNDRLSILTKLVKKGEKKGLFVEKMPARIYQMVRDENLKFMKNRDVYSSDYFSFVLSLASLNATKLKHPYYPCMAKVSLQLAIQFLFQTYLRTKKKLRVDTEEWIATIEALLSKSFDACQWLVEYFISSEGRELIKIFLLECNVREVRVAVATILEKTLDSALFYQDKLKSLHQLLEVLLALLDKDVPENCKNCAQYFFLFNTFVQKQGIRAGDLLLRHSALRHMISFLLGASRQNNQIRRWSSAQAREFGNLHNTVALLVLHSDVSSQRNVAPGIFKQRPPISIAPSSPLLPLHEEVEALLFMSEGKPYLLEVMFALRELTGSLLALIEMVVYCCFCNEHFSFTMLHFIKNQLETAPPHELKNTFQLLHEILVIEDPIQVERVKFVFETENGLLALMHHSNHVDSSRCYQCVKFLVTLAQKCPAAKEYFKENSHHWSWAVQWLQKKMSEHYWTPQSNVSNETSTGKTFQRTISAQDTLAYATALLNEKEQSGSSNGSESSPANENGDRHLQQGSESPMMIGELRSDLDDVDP

CCC(NC(=O)CCl)c1ccc(Cl)cc1 (stereo not given)
inactive: USP19 -0.0763 | USP22 -0.735 | USP24 -0.327 | USP25 -0.24 | USP28 -0.504

From the supplement of paper PMC11732987, “Enantioselective OTUD7B fragment discovery through chemoproteomics screening and high-throughput optimisation” (Communications Chemistry, 2025)
